# A selection: hits, their analogues and other compounds. The true share with any hit is near 2.4%.
# D2 ag-1 = human D2 receptor agonism in beta-arrestin assay | DiscoveRx PathHunter D2 beta-arrestin, luminescence, 90 min; 100% = 57 uM dopamine signal | activation, % (concentration not given with the values) | AID 624465 | hit rate 0.084% among 360,000; in the data active = activation above about 40%
# Target sequence (P14416 whole entry, looked up): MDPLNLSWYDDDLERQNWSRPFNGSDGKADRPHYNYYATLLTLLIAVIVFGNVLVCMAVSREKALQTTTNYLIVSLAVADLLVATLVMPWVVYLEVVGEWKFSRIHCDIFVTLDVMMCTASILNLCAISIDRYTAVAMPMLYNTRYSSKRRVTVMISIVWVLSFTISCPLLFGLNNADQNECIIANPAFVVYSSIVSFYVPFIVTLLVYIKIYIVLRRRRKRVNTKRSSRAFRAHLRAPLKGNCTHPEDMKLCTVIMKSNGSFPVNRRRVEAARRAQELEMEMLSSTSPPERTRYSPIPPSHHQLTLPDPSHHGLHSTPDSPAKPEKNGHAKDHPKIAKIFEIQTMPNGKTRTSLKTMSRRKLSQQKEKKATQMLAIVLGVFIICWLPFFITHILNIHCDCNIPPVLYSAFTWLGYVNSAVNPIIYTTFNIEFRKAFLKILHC
#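 DiscoveRx PathHunter D2 beta-arrestin cells (2,100/well) attached overnight, then compound-stimulated 90 min at 37 C in HBSS/10 mM HEPES/0.1% Tween-20 buffer; beta-galactosidase complementation read by luminescence after 1 h at ambient temperature. Dopamine 57 uM final (EC100) as control.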
# D2 PAM-1 = potentiates the human D2 dopamine receptor allosterically; hit rate 0.23% among 360,000; DiscoveRx D2 beta-arrestin cells, luminescence, 90 min; 100% = 57 uM dopamine signal; potentiation, % (concentration not given with the values); in the data active = potentiation above about 50%
#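 PathHunter beta-arrestin assay in DiscoveRx D2 cells. Compounds were added with an EC20 of dopamine (50 nM final) for 90 min at 37 deg C. Luminescence was read 1 h after detection reagent, with 57 uM dopamine as the EC100 control.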
# D2 ag-2 = agonists of human D2 dopamine receptor | P14416 | HEK293 T-REx D2 cells, calcium flux agonist mode | activation, % at 2 µM | hit rate 0.53% among 340,000;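 active = activation over 3 SD above normal in the single-dose calcium agonist read, cut at about 30% in these data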; note: 0% is about no effect
#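 HEK293 Trex D2 cells, tetracycline-induced, o/n 30 C 5% CO2; no-wash Ca dye, RT 30–90 min; 10-cycle baseline, 23 nl cpd added, kinetic Ca read 180 s; agonist hits = positive Ca response.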
# D2 PAM-2 = D2 dopamine receptor (human) potentiation; HEK293 T-REx D2, calcium flux, EC20 dopamine potentiation; P14416; potentiation, % at 10 µM; hit rate 0.34% among 340,000; AID 485347;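 active = potentiation over 3 SD above the plate norm, cut at about 30% in these data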; note: 0% is about no effect
#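 Using a no-wash calcium dye in inducible, force-coupled HEK293 Trex cells expressing D2, we tracked fluorescence each second for 180 s after compound, then for 180 s after EC20 dopamine to detect augmented signalling.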
# D2 antag = D2 dopamine receptor (human) antagonism; hit rate 2% among 340,000; inhibition, % at 10 µM; P14416; HEK293 TREx D2 cells, calcium flux, dopamine EC80; in the data active = inhibition above about 30%; inactive = below that, where a call was filed; note: 0% is about no effect
#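 Dopamine at EC80 is the agonist stimulus; test compounds precede it by 180 s. Calcium flux read kinetically in a force-coupled, inducible HEK293 T-REx D2 cell line.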
# Active calls of the source: *; · = no result shown; ! = not confirmed by another sample.
SMILES,D2 ag-1,D2 PAM-1,D2 ag-2,D2 PAM-2,D2 antag
COc1ccc(C(=O)/C=C/Nc2ccc([N+](=O)[O-])cc2C)cc1OC,-2,-11,0,0,40*
CC(C)(C)c1ccc(C(=O)Nc2ccc([N+](=O)[O-])cn2)cc1,-2,-27,0,-27,36*
COc1ccc(NC(C)=O)cc1NC(=O)CN1CCN(S(=O)(=O)c2ccc(C(C)C)cc2)CC1,0,-1,0,-4,38*
COc1ccc(OC)c(CNC(=O)c2ccc(-c3nc(CSc4ccccc4)c(C)o3)cc2)c1,·,·,0,7,·
N=c1c(C(=O)NCC2CCCO2)cc2c(=O)n3ccccc3nc2n1Cc1ccc(Cl)cc1 (configuration not stated),-3,-17,0,-15,55*
CC(C)(C)OC(=O)N1CCC(c2c(C(=O)Nc3ccc4c(c3)OCCO4)cnn2-c2ccc(F)cc2F)CC1,·,·,1,4,·
N=C(N)SCc1nc2ccccn2c1Br,0,-22,0,-3,2
Cc1ccc(SCC(=O)Nc2cccc(S(=O)(=O)N3CCOCC3)c2)cc1C,-2,-4,0,8,35*
CC1=CC(C)(C)N(C(=O)CN2C(=O)CCC2=O)c2ccc(C)cc21,-2,-2,-1,11,30*
CC1=C(C(=O)Nc2cccc(C(=O)NC(C)C)c2)SCCO1,5,3,-1,1,14
Cc1ccc(S(=O)(=O)N(C)C)cc1NC(=O)COC(=O)C1CCN(S(=O)(=O)c2cccs2)CC1,-4,-4,0,0,35*
Cc1ccc(S(=O)(=O)N2CCN(CC(=O)Nc3ccccc3Cl)CC2)cc1,-2,-1,0,10,40*
COCCCNCCCCOc1ccccc1-c1ccccc1,4,-31,0,-22,89*
COCCSc1ccccc1C(=O)NCC1CCCO1 (configuration not stated),-1,-9,0,2,34*
CC1Cc2ccccc2N1C(=O)COC(=O)c1ccc([N+](=O)[O-])o1 (configuration not stated),12,58*,·,·,·
COc1cccc(CC2(CO)CCCN(Cc3ccc4c(c3)OCCO4)C2)c1 (configuration not stated),-5,-6,0,-28,56*
CCc1ccc2ncc3c(-c4ccc(C)cc4)nn(CC(=O)Nc4ccc(C)cc4)c3c2c1,·,·,0,6,·
CCN(CC)CCNC(=O)c1cc(Nc2ccc(OC)c(OC)c2)nc2ccccc12,0,-23,0,12,43*
Cc1ccccc1-n1nnnc1SCC(=O)c1c(N)n(C)c(=O)n(C)c1=O,1,-2,10,12,18
Cc1noc(Cn2c(=O)c3ccccc3n(CC(=O)Nc3ccc(C(C)C)cc3)c2=O)n1,·,·,0,1,·
CC(=O)c1ccc(NC(=O)CCCc2nc(-c3cccc(C)c3)no2)cc1,·,·,-1,-23,·
O=[N+]([O-])c1ccccc1NC1CCN(Cc2ccccc2)CC1,-5,-19,-1,-25,39*
CCOc1ccc(C(=O)NCCc2csc(-c3cccnc3)n2)cc1,·,·,1,-11,·
Cc1ccc(-n2nc(-c3ccccc3)c3cnc4cc5c(cc4c32)OCO5)cc1C,·,·,0,29,·
COc1ccc(S(=O)(=O)c2c(O)c3ccc(C(=O)NCc4ccccc4)cc3[nH]c2=O)cc1,·,·,0,3,·
SMILES,D2 ag-1,D2 PAM-1,D2 ag-2,D2 PAM-2,D2 antag
CC(C)S(=O)(=O)c1oc(-c2cccs2)nc1S(=O)(=O)c1ccc(F)cc1,·,·,·,5,·
Cc1ccc(C(=O)C(C)OC(=O)CNS(=O)(=O)c2ccc(C)cc2)cc1 (configuration not stated),-1,2,0,-4,3
CN(C)c1ccc(/C=N/NC(=O)C(O)(c2ccccc2)c2ccccc2)o1,1,-8,-1,3,33*
COc1ccc(NC(=O)CCCNC(=O)c2ccc(Cl)cc2)c(OC)c1,0,1,0,-3,30*
CC(OC(=O)Cn1c(C(F)(F)F)nc2ccccc21)C(N)=O (configuration not stated),-2,-8,1,-6,40*
Cc1ccc(-c2nc3cc(NC(=O)C(C)C)ccc3o2)cc1,-1,-11,-1,-8,3
OC1(c2ccc(Cl)cc2)CCN(Cc2cn[nH]c2-c2ccc(F)cc2)CC1,2,-16,3,-20,56*
COc1ccc(C(C#N)(CCC#N)CCC#N)cc1OC,-2,-20,2,-24,80*
COc1ccc(CN2CCN(Cc3ccc(C)cc3)C(CCO)C2)cc1OC (configuration not stated),-1,-22,0,12,14
CCOc1ccccc1N1CCN(C(=O)c2ccc(-c3ccc(OC(C)=O)cc3)cc2)CC1,-1,-4,-2,0,31*
CCc1ccc(S(=O)(=O)Nc2nccs2)cc1,4,-7,0,38*,11
Cc1ccc(CN2C(=O)CN(C3CCCCCC3)C(=O)C2c2ccc(F)cc2)cc1 (configuration not stated),·,·,·,-1,·
Cc1cc([N+](=O)[O-])ccc1NC(=O)/C=C/c1cccs1,-3,-27,-1,-20,44*
COc1ccc(C)cc1NC(=O)C(CCSC)NS(=O)(=O)c1ccc2c(c1)oc(=O)n2C (configuration not stated),·,·,·,14,·
O=C(Nc1ccccc1)Nc1cccc2cccnc12,0,-16,-3,34*,-4
CCC(C(=O)NCCc1ccc(Cl)cc1)n1ccc2cc(S(=O)(=O)N3CCCCC3)ccc21 (configuration not stated),·,·,1,2,·
O=C(C[n+]1cccc(CNC(=O)c2ccc(OC(F)F)cc2)c1)Nc1cccc(C(F)(F)F)c1,-4,-51,-1,-28,45*
COc1cccc(C#Cc2c(C=O)n(C)c3ccccc23)c1,-3,-4,0,-18,-7
Cc1cccc(C)c1NS(=O)(=O)c1ccc2c(c1)C(=O)c1ccccc1C2=O,11,60*,0,11,-2
O=c1[nH]c2cc3c(cc2cc1CN(CCc1ccccc1)Cc1nnnn1C1CCCC1)OCCO3,·,·,35*,-14,-1
Cc1cc(NC(=S)NC(=O)c2ccccc2)ccc1-c1cc2ccccc2oc1=O,1,-1,-1,-9,63*
COc1ccc(-c2onc(C)c2C)cc1S(=O)(=O)N1CCN(c2cc(C)ccc2C)CC1,·,·,0,2,·
CCOCc1cc(CN2CCN(c3ccccc3OC)CC2)c(O)c2ncccc12,·,·,-1,-9,·
O=C(NCc1ccccc1Cl)C1CCCN(c2nc3ccccc3n3cccc23)C1 (configuration not stated),·,·,-1,7,·
